± gives the standard deviation.
Assays:
[1] = test system: MILI (PIWIL2) piRISC loaded with L1MC piRNA (26 nt); assay: pre-steady-state target cleavage rate (min^-1); guide: L1MC piRNA 5'p-UAACUAAAUACUAUGCAAGCUGUAGG; higher = faster piRNA-guided slicing of the target;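 also: 1 nM active piRISC with 0.1 nM target library at 33 °C single turnover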
Method in brief: (§1)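 The pre-steady-state cleavage rate was calculated from a burst-and-steady-state fit. Data came from Cleave-'n-Seq, in which […] transcribed, DNA-blocked target RNA library was mixed with 1 nM active affinity-purified piRISC carrying one synthetic guide, with or without 500 nM GTSF1 partner protein, in HEPES–potassium acetate buffer at 33 °C for 0–8 or 0–960 min. Uncleaved targets were sequenced and normalised to depth and to weakly complementary targets, three trials were pooled, and k3 was capped at 0.0001 min^-1.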

[2] = test system: EfPiwi piRISC loaded with L1MC piRNA (26 nt); assay: pre-steady-state target cleavage rate (min^-1); auxiliary factor: none (no Gtsf1); guide: L1MC piRNA 5'p-UAACUAAAUACUAUGCAAGCUGUAGG; higher = faster piRNA-guided slicing of the target
Method in brief: as §1

[3] = test system: EfPiwi piRISC loaded with L1MC piRNA (26 nt); assay: pre-steady-state target cleavage rate (min^-1); auxiliary factor: 500 nM Ephydatia muelleri Gtsf1; guide: L1MC piRNA 5'p-UAACUAAAUACUAUGCAAGCUGUAGG; MIWI and MILI are mouse PIWI proteins and EfPiwi is from a freshwater sponge; tags in brackets are library labels; higher = faster piRNA-guided slicing of the target
Method in brief: as §1

[4] = auxiliary factor: 500 nM mouse GTSF1
[5] = auxiliary factor: none (no GTSF1)

Q: What does the source list for UCCUGGAUGUCCAUGCAUAGUAUUUAGAUA?
A: pre-steady-state target cleavage rate [1, 4]: 0.0163 ± 0.0062; pre-steady-state target cleavage rate [2]: < 0.0001

Q: Which “pre-steady-state target cleavage rate” value [1, 4] does the source give for UCCUGGAUGUCCUUGCUAAGUAUUUAGUUA here?
A: Its value is 0.00944 ± 0.0051.

Q: What about the “pre-steady-state target cleavage rate” value [2] of the same sequence?
A: Its value is less than 0.0001.

Q: With UCCUGGAUGUGCAUGCAUAGUAUUUACUUA as the sequence, how does the “pre-steady-state target cleavage rate” value [1, 4] read?
A: The value was 0.065 ± 0.018.

Q: What about the “pre-steady-state target cleavage rate” value [1, 5] of the same sequence?
A: The value was 0.00616 ± 0.0026.

Q: What about the “pre-steady-state target cleavage rate” value [2] of the same sequence?
A: The value was less than 0.0001.

Q: Which “pre-steady-state target cleavage rate” value [1, 4] does the source give for UCCUGGAUCAGCUUGCAUAGUAUUUUAGUUA here?
A: Its value is 0.23 ± 0.025.

Q: What about the “pre-steady-state target cleavage rate” value [1, 5] of the same sequence?
A: The value was 0.0107 ± 0.0028.

Q: And the “pre-steady-state target cleavage rate” value [2]?
A: The value was 0.0111 ± 0.0065.

Q: And the “pre-steady-state target cleavage rate” value [3]?
A: The value was 0.0214 ± 0.0071.

Q: For UCCUGGAUCAGCAACCAUAGUAUUUUCAAA, which “pre-steady-state target cleavage rate” value [1, 5] is on record?
A: Its value is less than 0.0001.

Q: And the “pre-steady-state target cleavage rate” value [2]?
A: The value was less than 0.0001.

Q: For UCCUCCUACAGGAUGCAUAGUAUUUUCAAA, which “pre-steady-state target cleavage rate” value [1, 4] is on record?
A: Its value is 0.0564 ± 0.017.

Q: And the “pre-steady-state target cleavage rate” value [2]?
A: The value was less than 0.0001.

Q: Which results are given for UCCUGGAAGUGCUUGCAUAGUAUUUAGAAA?
A: pre-steady-state target cleavage rate [1, 4]: 0.00889 ± 0.0052; pre-steady-state target cleavage rate [2]: < 0.0001

Q: How did the “pre-steady-state target cleavage rate” value [1, 4] turn out when UCCUCCUACAGCUUGCAUUCUAUUUUCAAA was run?
A: The value was 0.0147 ± 0.0054.

Q: What about the “pre-steady-state target cleavage rate” value [2] of the same sequence?
A: Its value is less than 0.0001.

Q: How did the “pre-steady-state target cleavage rate” value [1, 4] turn out when UCCUGGAUGUCGAAGCAUAGUAUUUAGUGA was run?
A: The value was 0.0495 ± 0.015.

Q: And the “pre-steady-state target cleavage rate” value [1, 5]?
A: The value was 0.00324 ± 0.0026.

Q: What about the “pre-steady-state target cleavage rate” value [2] of the same sequence?
A: The value was less than 0.0001.

Q: Which “pre-steady-state target cleavage rate” value [2] does the source give for UCCUGGAUGUCGUUGCAUAGUUUUAGUUA here?
A: The value was less than 0.0001.

Q: For UCCUGGAUGUCGAACGUAUGUUAUUAGUUA, which “pre-steady-state target cleavage rate” value [2] is on record?
A: The value was less than 0.0001.

Q: For UCCUGGAUCAGGAAGCAUAGUAUUUAGAAA, which “pre-steady-state target cleavage rate” value [1, 4] is on record?
A: The value was 0.0247 ± 0.0063.

Q: And the “pre-steady-state target cleavage rate” value [2]?
A: Its value is less than 0.0001.

Q: With UCCUGGAUGUCGAACGUAAGAUUUAGUUA as the sequence, how does the “pre-steady-state target cleavage rate” value [2] read?
A: The value was less than 0.0001.

Q: With UCCUGGAUGUCGAACGUAUCUAUUCAGUUA as the sequence, how does the “pre-steady-state target cleavage rate” value [2] read?
A: Its value is less than 0.0001.

Q: UCCUGGAUGUCGAACCAUACGUAUUUAGUUA was tested. Which “pre-steady-state target cleavage rate” value [1, 5] did it give?
A: Its value is less than 0.0001.

Q: And the “pre-steady-state target cleavage rate” value [2]?
A: The value was less than 0.0001.

Q: How did the “pre-steady-state target cleavage rate” value [2] turn out when UCCUGGUACAGGAAGCAUAGUAUUUAGAAA was run?
A: The value was less than 0.0001.

Q: How did the “pre-steady-state target cleavage rate” value [1, 4] turn out when UCCUGGAUGUCGAACCAUAGUAUUUAGUUA was run?
A: Its value is 0.00718 ± 0.0019.

Q: UCCUGGAUGUCGUUGCAUAGUUUAUAGUUA was tested. Which “pre-steady-state target cleavage rate” value [1, 5] did it give?
A: The value was 0.0036 ± 0.0028.

Q: How did the “pre-steady-state target cleavage rate” value [1, 4] turn out when UCCUGGAUGUCGAUGCAUAGUCAUUUAGUUA was run?
A: Its value is 0.00452 ± 0.004.

Q: With UCCUGGAUGUCGAACGAUAGUAUUUAAGUUA as the sequence, how does the “pre-steady-state target cleavage rate” value [1, 5] read?
A: The value was less than 0.0001.

Q: With UCCUGGAUCAGCUUGCUAAGUAUUUAGAAA as the sequence, how does the “pre-steady-state target cleavage rate” value [1, 4] read?
A: The value was 0.0172 ± 0.006.

Q: How did the “pre-steady-state target cleavage rate” value [1, 4] turn out when UCCUGGAACAGCUUGCUAAGUAUUUACAAA was run?
A: Its value is 0.0164 ± 0.0066.

Q: How did the “pre-steady-state target cleavage rate” value [1, 4] turn out when UCCUGGAUGUCGAACGUAUCUAUUUCAGUUA was run?
A: Its value is less than 0.0001.

Q: With UCCUGGAUCAGCUACGAUAGUAUUUUCAAA as the sequence, how does the “pre-steady-state target cleavage rate” value [1, 5] read?
A: Its value is less than 0.0001.

Q: Which “pre-steady-state target cleavage rate” value [1, 4] does the source give for UCCUGCAACAGCUUGCAUAGUAUUUACUUA here?
A: Its value is 0.122 ± 0.012.

Q: For UCCUGGAUGUCGAACCAUGAGUAUUUAGUUA, which “pre-steady-state target cleavage rate” value [1, 5] is on record?
A: The value was less than 0.0001.

Q: Which “pre-steady-state target cleavage rate” value [1, 5] does the source give for UCCUGGAUGUCGAAGCAUAGAAUUUACUUA here?
A: The value was less than 0.0001.

Q: Which “pre-steady-state target cleavage rate” value [1, 5] does the source give for UCCUGGAUCAGCUACCAUAGUAUUUUCAAA here?
A: The value was less than 0.0001.

Q: With UCCUGCUACAGCUUGCAUAGUAUUAUGAAA as the sequence, how does the “pre-steady-state target cleavage rate” value [1, 4] read?
A: Its value is 0.0843 ± 0.025.

Q: UCCUGGAUCAGCUUGCAUAGUAUAAUGUUA was tested. Which “pre-steady-state target cleavage rate” value [1, 4] did it give?
A: Its value is 0.116 ± 0.013.

Q: For UCCUGGAUCAGGUUGCAUAGUAUUUACUUA, which “pre-steady-state target cleavage rate” value [1, 4] is on record?
A: The value was 0.117 ± 0.029.

Q: UCCUCCUUCAGCUUGCAUAGUAUUUUCAAA was tested. Which “pre-steady-state target cleavage rate” value [1, 4] did it give?
A: The value was 0.115 ± 0.022.

Q: For UCCUGGAUGUCGAAGCAUAGUAUUUCAGUUA, which “pre-steady-state target cleavage rate” value [1, 4] is on record?
A: Its value is 0.0176 ± 0.0068.

Q: Which “pre-steady-state target cleavage rate” value [1, 4] does the source give for UCCUCCUACAGCUUCCAUAGUAAUUAGUUA here?
A: Its value is 0.0149 ± 0.0069.

Q: Which “pre-steady-state target cleavage rate” value [1, 4] does the source give for UCCUGGUACAGCUUGCUUAGUAUUUUCAAA here?
A: Its value is 0.0244 ± 0.0078.

Q: UCCUGGAUCAGCAAGCAUAGUAUUUACAAA was tested. Which “pre-steady-state target cleavage rate” value [1, 4] did it give?
A: Its value is 0.108 ± 0.023.

Q: Which “pre-steady-state target cleavage rate” value [1, 4] does the source give for UCCUGGAUCAGCUUGCAUUGUAUUUAGUAA here?
A: Its value is 0.144 ± 0.014.

Q: How did the “pre-steady-state target cleavage rate” value [1, 4] turn out when UCCUGGAUGUGCUUCCAUUGUAUUUAGUUA was run?
A: The value was 0.0206 ± 0.0071.

Q: UCCUGGAACAGCUUGCAUAGAUAUUAGUUA was tested. Which “pre-steady-state target cleavage rate” value [1, 4] did it give?
A: Its value is 0.0112 ± 0.0053.

Q: How did the “pre-steady-state target cleavage rate” value [1, 4] turn out when UCCUGGAUGAGCUUGCAUAGAAUUUAGUUA was run?
A: The value was 0.0653 ± 0.017.

Q: Which “pre-steady-state target cleavage rate” value [1, 4] does the source give for UCCUGGAUGACCUUGCAUAGUAUUUUGUUA here?
A: The value was 0.0852 ± 0.023.

Q: How did the “pre-steady-state target cleavage rate” value [1, 4] turn out when UCCUGGUAGAGCUUGCAUACUAUUUAGUUA was run?
A: The value was 0.0467 ± 0.011.

Q: UCCUGGAUGUCGAAGCAUAGUAUUUCGUUA was tested. Which “pre-steady-state target cleavage rate” value [1, 4] did it give?
A: The value was 0.00855 ± 0.0046.
